# Screening results: PubChem, NMMLSC
# RPL19A-GFP yeast – modulators of TOR pathway RPL19A-GFP in S. cerevisiae; 330,000 tested, 0.3% active; S. cerevisiae RPL19A-GFP strain, flow cytometry, 3 h; active compounds read low; percent response vs DMSO, % at 10 µM; AID 2025;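 active = percent response vs DMSO below 50%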;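 also: median channel GFP fluorescence of the barcoded RPL19A-GFP strain; ratio of sample median GFP to plate DMSO average so 100% = DMSO; lower means less RPL19A-GFP as with rapamycin TOR inhibition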
# LAP4 TOR yeast – alters LAP4-GFP fluorescence in TOR pathway yeast screen; S. cerevisiae LAP4-GFP multiplex, flow cytometry GFP, 3 h; median GFP as percent of DMSO wells; GFP response vs DMSO, % at 10 µM; 320,000 tested, 0.34% active;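 active = GFP response vs DMSO above a set limit, about the screen mean plus 3 SD, cut at about 150% in these data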
# DSG3 Ab inh – inhibitors of pemphigus antibody binding to human desmoglein-3; AID 588358; 310,000 tested, 0.48% active; DSG3-coupled beads, scFv-anti-DSG3-GFP binding, flow cytometry; active compounds read low; P32926; binding (percent of control), % at 10 µM;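 active = binding more than 3 SD below its plate's average and above zero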;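 also: hits lower antibody fragment binding to DSG3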
# AGP1-GFP MLPCN – yeast TOR pathway AGP1-GFP modulation | S. cerevisiae AGP1-GFP multiplex flow cytometry, 3 h; GFP as percent of DMSO wells | AID 2066 | 320,000 tested, 0.02% active | GFP response vs DMSO, % at 10 µM;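 active = GFP response relative to DMSO above a set limit, near screen average plus 3 SD, cut at about 150% in these data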;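 also: median GFP channel fluorescence of the gated AGP1 strain per well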
# CIT2 TOR yeast – yeast TOR pathway CIT2-GFP modulation; S. cerevisiae CIT2-GFP strain, flow cytometry, 3 h; 100 means same as DMSO wells; GFP response vs DMSO, % at 10 µM; 320,000 tested, 0.065% active;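 active = GFP response relative to DMSO above a set limit, near the screen mean plus 3 SD, cut at about 150% in these data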;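 also: ratio of well median GFP fluorescence to mean of DMSO wells on the plate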
# MEP2 TOR yeast – alters MEP2-GFP fluorescence in TOR pathway yeast screen; 330,000 tested, 0.51% active; S. cerevisiae MEP2-GFP strain, flow cytometry GFP, 3 h; 100% = DMSO control level; GFP response vs DMSO, % at 10 µM; AID 2016;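 active = GFP response versus DMSO above a set limit, roughly screen mean plus 3 SD, cut at about 180% in these data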;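 also: median GFP fluorescence of the barcode-gated MEP2-GFP cells per well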
# LAP4-GFP pick2 – reconfirmed LAP4-GFP TOR pathway modulator in yeast. shares compounds with LAP4 TOR yeast. S. cerevisiae LAP4-GFP strain, flow cytometry GFP, 3 h. GFP response vs DMSO, % at 10 µM. 590 tested, 20% active. AID 2621;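 active = GFP signal as percent of the solvent control above about 150%, meaning raised reporter expression, limit read from the data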;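 also: ratio of well median GFP fluorescence to plate DMSO mean so 100% = DMSO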
# MEP2-GFP pick2 – yeast MEP2-GFP modulation, second cherry pick. shares compounds with LAP4 TOR yeast. S. cerevisiae MEP2-GFP strain, flow cytometry GFP, 3 h. GFP response vs DMSO, % at 10 µM. 590 tested, 10% active;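 active = GFP signal above 150% of the solvent control wells, that is a rise of more than half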;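 also: median channel GFP fluorescence of all gated yeast cells per well; ratio of median GFP to plate DMSO average so 100% = DMSO level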
# RPL19A GFP CP2 – yeast RPL19A-GFP TOR reporter modulation, second cherry pick | shares compounds with LAP4 TOR yeast | S. cerevisiae RPL19A-GFP strain, flow cytometry GFP, 3 h; active compounds read low; 100% means same as DMSO wells | GFP response vs DMSO, % at 10 µM | 590 tested, 3% active | AID 2623;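 active = under 65% GFP response relative to DMSO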;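 also: median GFP channel fluorescence per well over the all cells gate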
# CIT2 GFP CP2 – second confirmation of modulators of TOR reporter CIT2-GFP in yeast. shares compounds with LAP4 TOR yeast. 590 tested, 8% active. GFP response vs DMSO, % at 10 µM. AID 2624. S. cerevisiae CIT2-GFP strain, flow cytometry GFP, 3 h; DMSO control wells read 100%;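 active = GFP response vs DMSO above about 150%, limit read from the data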;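 also: median green fluorescence per well over all gated yeast cells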
# AGP1-GFP pick2 – yeast AGP1-GFP TOR reporter modulation, second cherry pick | 590 tested, under 10 active | shares compounds with LAP4 TOR yeast | S. cerevisiae AGP1-GFP strain, flow cytometry GFP, 3 h | percent response vs DMSO, % at 10 µM;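 active = over 150 percent of DMSO response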;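 also: median GFP channel fluorescence over all cells without mother daughter split; sample median GFP divided by mean DMSO control so 100% equals DMSO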
# s288c autofluor – yeast s288c autofluorescence artifact, counter-screen; shares compounds with LAP4 TOR yeast; S. cerevisiae s288c, 520 nm autofluorescence, flow cytometry, 3 h; active compounds read high; zero means same as solvent-only cells; fluorescence change (kMESF span) at 33 µM; 610 tested, under 10 active; AID 2757;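 active = fluorescence span over the dose series, or activity score, above about 33, limit read from the data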
# An asterisk follows results filed as active; / = not tested or not shown; + = active, no number. Hits are enriched below; roughly 1.2% of the tested compounds scored in any of these assays.
SMILES,RPL19A-GFP yeast,LAP4 TOR yeast,DSG3 Ab inh,AGP1-GFP MLPCN,CIT2 TOR yeast,MEP2 TOR yeast,LAP4-GFP pick2,MEP2-GFP pick2,RPL19A GFP CP2,CIT2 GFP CP2,AGP1-GFP pick2,others
O=C(/C=C/c1cccc(Cl)c1)c1nc2ccccc2[nH]1,79,228*,99,76,69,84,235*,148,77,142,83,s288c autofluor=2.7
C=CCNC(=O)/C(C#N)=C/c1ccc(OS(=O)(=O)c2ccc(C)cc2)c(OC)c1,80,186*,148,82,80,86,131,96,92,102,93,
O=C(Nc1ccc(F)cc1)c1ccc2c(c1)S(=O)(=O)N=C1CCCCCN12,92,88,/,85,85,93,/,/,/,/,/,
CCCOc1ccc(/C=c2\sc3ncnn3c2=O)cc1,92,105,103,90,91,86,/,/,/,/,/,
CS(=O)(=O)c1nc(-c2cccs2)cc(C(F)(F)F)n1,88,186*,/,124,84,162,/,/,/,/,/,s288c autofluor=0.61
CC(NCC(=O)Nc1cc(S(=O)(=O)N2CCOCC2)ccc1Cl)c1ccc(Cl)cc1Cl (configuration not stated),98,104,108,107,97,99,/,/,/,/,/,
CCCc1cc(=O)oc2cc(C)cc(OCC(=O)NC3CC3)c12,51,90,99,16,106,142,98,100,99,104,98,s288c autofluor=0.1
O=C(c1ccccc1)c1ccccc1N1C(=O)C=CC1=O,81,327*,/,85,70,87,/,/,/,/,/,s288c autofluor=1.1
CCCC(=O)Nc1nnc(SCC(=O)N2CCCCC2)s1,103,99,/,101,100,108,/,/,/,/,/,
O=C1Nc2ccccc2/C1=C\C(=O)c1ccccc1,80,226*,113,85,80,91,/,/,/,/,/,s288c autofluor=0.4
Cc1ccc(N2CC(C(=O)N/N=C/c3c(F)cccc3Cl)CC2=O)cc1 (configuration not stated),112,73,106,86,90,102,/,/,/,/,/,
CC1CC(C)CN(c2ccc(NS(=O)(=O)c3ccccc3)cc2C(=O)O)C1 (configuration not stated),96,100,109,96,93,99,/,/,/,/,/,
O=C(NC1CCC(CC2CCC(NC(=O)C(Cl)Cl)CC2)CC1)C(Cl)Cl (configuration not stated),107,103,113,107,110,112,/,/,/,/,/,
